# In PubChem BioAssay AID1745849 (National Center for Advancing Translational Sciences (NCATS), 2022):
# Screen size: about 2,100 compounds; about 320 (15%) were called active. Roughly 52% stayed inconclusive and do not appear here. The call rests on the fitted dose curve; in most records, active means well fitted cell-killing curve with a large enough effect; inconclusive means small, poorly fitted or top-dose-only effect, or effect the other way; inactive means flat fitted curve, though single readings scatter. The list shows a part of the results.
# Assay: Viability Counterscreen for CMV-Luciferase Assay of Inhibitors of ATXN expression; further: nearly all actives have a fitted effect of over 55% in size
# Settings: HEK-293 CMV-luciferase cells viability, protease fluorescence, 24 h; series mostly up to 57.5 µM
# How it was run: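 Fluorescence from cleaved Gly-Phe-AFC (25 uM final, 30 min, ex 405/em 540 nm) reported viability, and the luciferase signal of the same CMV-reporter HEK-293 wells was read 5 min after SteadyGlo addition. Dosing lasted 24 hr.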
# On the % scale 0 is the no-effect control and ±100 the full control effect; potency means the concentration at half of the fitted maximal effect.
SMILES,Potency,"activity change, negative = cytotoxicity"
O=C1NC(=O)N(CCc2ccc(F)cc2)C(=O)/C1=C/C=C/c1ccccc1,7.94 µM (active),
c1ccc2sc(N3CCNCC3)nc2c1,inactive,
C[C@@H]1C[C@@H]([C@H](O)CC2CC(=O)NC(=O)C2)C(=O)[C@@H](C)C1,1.78 µM (active),
C[C@]12CCC3C(CCC4=CC(O)CC[C@@]43/C=N/O)C1(O)CCC2C1=CC(=O)OC1 (some centres undefined),1.41 µM (active),
O=[N+]([O-])c1oc2ccc3ccccc3c2c1CCO,20 µM (active),
O=C(Nc1ccc(OC(=O)N2CCCCC2)cc1)N1CCOCC1,inactive,
CC12CCC3C(CCC4(O)CC(O)CCC34C=NO)C1(O)CCC2C1=COC(=O)C1 (centres undefined),0.891 µM (active),
CCCCN=C[C@]12CCC(O)CC1(O)CCC1[C@@H]2CC[C@]2(C)[C@H](C3C=CC(=O)O3)CCC12O (some centres undefined),1.78 µM (active),
COc1ccc(CCNCc2ccc(F)cc2)cc1OC,,-21.2% [at 11.4 µM] (inactive)
CC[C@@]1(O)C(=O)OCc2c1cc1n(c2=O)Cc2cc3c(NC(=O)CN)cccc3nc2-1,,25.7% [at 11.4 µM] (inactive)
COC(=O)C(O)(c1ccc(NC(=S)NC(=O)c2ccc(Cl)cc2Cl)c(C)c1)C(F)(F)F (centres undefined),,1.53% [at 11.4 µM] (inactive)
C[C@]12CC[C@H](O)C[C@H]1CC[C@@H]1[C@@H]2CC[C@]2(C)[C@@H](C3=CC(=O)OC3)CC[C@]12O,0.794 µM (active),
C[C@H]1[C@@H](OS(=O)(=O)O)C[C@@H]2C[C@H]([C@@H](O)c3cc(=O)[nH]c(=O)[nH]3)NC3=NC[C@H]1N32,12.6 µM (active),
O=C1NC(=O)C2(CCCc3ccc(N(CCCl)CCCl)cc32)N1 (centres undefined),11.2 µM (active),
COc1ccc(CC2NCC(O)C2OC(C)=O)cc1 (centres undefined),0.282 µM (active),
C[C@@H]1O[C@@H](O[C@@H]2C=C3CC[C@@H]4C(CC[C@]5(C)[C@@H](c6ccc(=O)oc6)CC[C@]45O)[C@@]3(C)CC2)[C@H](O)[C@H](O)[C@H]1O (some centres undefined),8.91 µM (active),
COc1ccc2c(c1)C(c1ccc(N(CCCl)CCCl)cc1)=NCC2,inactive,
CCC(C)(O)C(=O)OC1C(=O)OC2CC3C(C)=CC(=O)C(O)C3(C)C3C4(O)OCC23C1C(C)C4O (centres undefined),0.316 µM (active),
C[C@H]1CCC[C@H](O)CCCCCc2cc(O)cc(O)c2C(=O)O1,,-5.55% [at 11.4 µM] (inactive)
CC12CCC(O)CC1CCC1C2CCC2(C)C(C3=CC(=O)OC3)C(O)CC12O (centres undefined),7.94 µM (active),
CC1CC(C)CC(C)C(O)C(C#N)=CC=CCC(C2CCCC2C(=O)O)OC(=O)CC(O)C(C)C1 (centres undefined),0.398 µM (active),
C=CCCC[C@@H]1OC(=O)CNC(=O)C([C@@H](C)CC)NC(=O)[C@@H]2CCCN2C(=O)C([C@@H](C)CC)OC(=O)[C@H](Cc2ccccc2)N(C)C(=O)[C@H](C(C)C)NC(=O)C1(C)C (some centres undefined),3.55 µM (active),
Cc1ccc(/C=C2\C(=O)NC(=S)N(c3ccccc3F)C2=O)s1,3.98 µM (active),
Cc1ccc(-c2nc(N(C)C3CCN(C)CC3)c3ccccc3n2)cc1,inactive,
O=C(CSC1c2ccccc2-c2ccccc21)N/N=C/c1ccccc1O,3.55 µM (active),
COC1C(O)C(C)OC(OC2C(Oc3cccc4c(O)c5c(=O)oc6ccc(C)c7c(=O)oc(c34)c5c67)OC(C)C(O)C2O)C1O (centres undefined),,7.77% [at 11.4 µM] (inactive)
CC(C)CNc1c2c(nc3ccccc13)CCC2,,-29.7% [at 11.4 µM] (inactive)
COc1cccc2c1C(=O)c1c(O)c3c(c(O)c1C2=O)CC(O)(C(C)=NO)CC3OC1CC(N)C(O)C(C)O1 (centres undefined),14.1 µM (active),
CCCCCn1c(=O)c(C(=O)NCc2ccccn2)c(O)c2ccccc21,,-15.5% [at 11.4 µM] (inactive)
